Entries with a potency or affinity are not part of this list. Records with an inconclusive call do not appear. Active and inactive are the calls of the source. The rule behind the calls is not given here.
Experiment: H4 neuroglioma control reporter inhibition, dose response, counter-screen for prion reporter project, cell-based, plate reader, dry powder samples (AID 540255)
Details: series mostly up to 5 µM

## COc1ccc(N=CC2=C(O)c3ccccc3C2=O)c(OC)c1
  outcome: inactive

## Cc1cccc(C(=O)O/N=C(\N)c2ccccn2)c1
  outcome: inactive
